Screening data as filed in PubChem.
PINK1 expr mod: A Quantitative High throughput Screen to Identify Chemical Modulators of PINK1 Expression; Potency, µM (series often up to 76.6 µM), most hits filed as activators; actives 0.2% (n = 410,000); PINK1 immunofluorescence, high-content cytometry, 24 h; active = well fitted activation curve with a large enough effect; inconclusive = small, poorly fitted or top-dose-only effect; cell line not stated here; note: nearly all actives have a fitted effect of over 65% in size
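PINK1 protein level read as immunofluorescence by microplate cytometer in a fixed, stained stable cell line after 24 h exposure to five compound concentrations, with CCCP as control.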
Epigenetic reg: Quantitative High-Throughput Screen for Regulators of Epigenetic Control | murine LDR cells, GFP reporter derepression, 30 h | Potency, µM (series often up to 53.9 µM), most hits filed as activators | actives 0.2% (n = 280,000); note: nearly all actives have a fitted effect of over 60% in size
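Reporter derepression read as number of fluorescent GFP-positive objects, 20-120 um in size, counted by laser-scanning cytometer. Mouse LDR line with an epigenetically silenced CMV-GFP locus; compound incubation 30 h, 37 C.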
Gal4-VP16 FLuc: VP16 counterscreen qHTS for inhibitors of ROR gamma transcriptional activity; actives 3.5% (n = 310,000); Drosophila S2 Gal4-VP16 UAS-luciferase, luminescence, 20 h; Potency, µM (highest dose often 53.6 µM), actives largely listed as inhibitors;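 note: Gal4-VP16 expression switched on by copper sulfate through the metallothionein promoter; nearly all actives have a fitted effect of over 50% in size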
Sfp inh: qHTS Assay for Inhibitors of Bacillus subtilis Sfp phosphopantetheinyl transferase (PPTase); 4'-phosphopantetheinyl transferase ffp (Bacillus subtilis), Q9F4F7; Biochemical Sfp PPTase activity, qHTS; Potency, µM, actives largely listed as inhibitors; actives 3.5% (n = 310,000); AID 1490, 2009;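 note: the enzyme is Sfp with the accession as filed and its product quenches rhodamine fluorescence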
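Sfp 15 nM + cpd, 15 min RT; start w/ rhodamine-CoA 5 uM, BHQ-2-YbbR 12.5 uM (final); 50 mM Hepes pH 7.6, 10 mM MgCl2, 0.01% NP-40, 0.01% BSA; read 525/598 nm at 0 and 30 min.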
RORgamma inh: qHTS for inhibitors of ROR gamma transcriptional activity; Nuclear receptor ROR-gamma (Mus musculus), P51450; actives 5.4% (n = 310,000); Potency, µM (highest dose often 53.6 µM), usual class: inhibitors; Drosophila S2 Gal4-RORgamma UAS-luciferase reporter, 20 h; note: nearly all actives have a fitted effect of over 60% in size
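Luminescence from a UAS-regulated Photinus luciferase reporter in stably transfected Drosophila Schneider cells is measured; decreased signal marks ROR gamma inhibition. Fusion expression is induced by 700 uM copper sulfate for 20 hr.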
ClpP mod: qHTS Assay for Activators of ClpP. ATP-dependent Clp protease proteolytic subunit (Bacillus subtilis (strain 168)), P80244. purified B. subtilis ClpP, FRET peptide cleavage, 20 min. Potency, µM (doses to about 57.5 µM). actives 1.9% (n = 340,000). AID 651965, 2013; active = well fitted falling curve with a large enough effect; inconclusive = small, poorly fitted or top-dose-only effect; inactive = no such curve, though single readings can be large or run the other way; note: the source files actives as falling curves though it sought activators and does not explain the sign; nearly all actives have a fitted effect of over 65% in size
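ClpP 10 microg/mL final, pH 8 Tris/KCl buffer with BSA, glycerol, Tween-20; compound pinned in; FRET-FV substrate; RT 20 min; Ex320/Em430; ΔFRET vs ADEP 5.8 microM, DMSO, no enzyme.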
Numbers stand for hits; . = inactive; ? = inconclusive; / = no result shown; [ ] = another dose, or the depositor's remark. An excerpt weighted towards active compounds, which were near 8.1% of everything screened. Unless noted, calls come from the whole dose curve; as a rule, active = well fitted curve in the direction sought with a large enough effect; inconclusive = small, poorly fitted or top-dose-only effect, or another doubt; inactive = no such curve, though single readings can be large; an effect the other way counts as inactive or inconclusive.

SMILES	PINK1 expr mod	Epigenetic reg	Gal4-VP16 FLuc	Sfp inh	RORgamma inh	ClpP mod
CCOc1cc(/C=C2\N=C(SC(C)C(N)=O)N(c3ccc(OC(F)F)cc3)C2=O)ccc1O (stereo not drawn)	.	/	?	45µM	.	.
COc1ccc(OC)c(-c2oc3ccccc3c(=O)c2O)c1	.	.	.	89µM	7.1µM	.
Cc1cccc(C)c1Nc1c(-c2ccsc2)nc2ccc(Cl)cn12	.	.	/	/	/	.
Cc1cc(C)cc(Nc2ncnc3c2nc2n3CCCC2)c1	.	.	/	/	/	.
COc1cccc(NC(=S)NCc2ccncc2)c1	.	.	.	.	.	.
COc1cc2c(C#CCO)c(-c3ccc(C#N)cc3)oc(=O)c2cc1OC	.	/	/	/	/	.
Cc1csc(N/N=C/c2ccc(O)c([N+](=O)[O-])c2)n1	.	.	?	32µM	.	.
Cc1ccc(NC(=S)NCCc2ccc(F)cc2)c(C)c1	.	.	5µM	.	4.5µM	.
CCc1ccc(NC(=O)Cn2c(=O)n(Cc3ccco3)c(=O)c3cccnc32)cc1	.	.	/	/	/	?
CCCn1c(=S)[nH]c2ccccc2c1=O	.	.	7.94µM	.	2.82µM	/
CCOc1ccc(S(=O)(=O)N2CCN(C)CC2)cc1NC(=O)c1ccccc1F	.	/	?	.	3.98µM	/
CCN(Cc1ccccc1)c1ccc(/C=N/NC(=O)c2cccc(S(=O)(=O)N3CCOCC3)c2)cc1	.	.	7.9µM	.	6.3µM	.
COc1cc2c(=O)n(Cc3ccco3)c(=O)n(CC(=O)c3cccc(Br)c3)c2cc1OC	.	.	.	79.4µM	.	.
CCOc1ccccc1NC(=O)CCCN1C(=S)NC(C)(C)CC1C (stereo not drawn)	.	.	?	.	14µM	.
COc1ccc(CN2CCCC(n3cc(C(=O)NC4CCCC4)nn3)C2)c2ccccc12 (stereo not drawn)	.	/	/	/	/	/
CC1=CC(C)(C)N2C(=O)C3(C(C#N)=C(N)Oc4cc(O)ccc43)c3c(C)c(C)cc1c32 (stereo not drawn)	.	.	.	.	2.8µM	.
CCCNC(=O)C(=O)NCC(c1ccc2c(c1)OCO2)N1CCOCC1 (stereo not drawn)	.	.	/	/	/	.
O=C(NCc1ccccc1)C(c1ccncc1)n1c(=O)c(-c2cc3ccccc3[nH]2)nc2ccccc21 (stereo not drawn)	/	/	/	/	/	.
N#CC(=C(/N)Sc1ccccc1N)/C(C#N)=C(\N)Sc1ccccc1N	/	.	/	56.2µM	/	/
CCOc1ccc(NC(=O)Nc2cc(OCC(F)(F)F)cc(OCC(F)(F)F)c2)cc1	?	.	.	.	?	/
C/C(=N\NC(=O)c1cccc(Cl)c1)C1C(=O)c2ccccc2C1=O	40µM	.	.	.	.	.
CCOc1cccc(=O)c2c(C)n(Cc3ccco3)c(C)c12	/	.	3.5µM	40µM	.	.
Cc1cc(N)n2ncc(-c3ccc(Cl)cc3)c2n1	.	.	.	.	.	22µM
O=C(Cn1nnc(-c2ccccc2NC(=O)c2cccs2)n1)Nc1ccccc1	.	?	.	?	?	.
COc1cc([C@@H]2Nc3c(F)cccc3[C@@H]3C=CC[C@@H]32)cc(Br)c1OC	.	.	/	/	/	.
SMILES	PINK1 expr mod	Epigenetic reg	Gal4-VP16 FLuc	Sfp inh	RORgamma inh	ClpP mod
CC(Oc1ccccc1)C(=O)Nc1ccc(C(=O)OCc2cc(=O)n3nc(C4CC4)sc3n2)cc1 (stereo not drawn)	.	.	/	/	/	.
O=C(NC1CC(=O)N(c2ccc(Cl)cc2)C1)c1cccs1 (stereo not drawn)	.	.	/	/	/	.
COc1ccccc1N1CCN(C(=S)Nc2ccc(F)cc2)CC1	.	/	?	.	11.2µM	/
COc1ccc(NC(=O)CSc2nc(-c3ccccc3)cc(-c3cc(OC)c(OC)c(OC)c3)c2C#N)c(OC)c1	.	.	/	/	/	.
CC(=O)OC[C@H]1O[C@@H](O/N=C2/[C@H]3O[C@@H]3[C@@H](O)[C@H]3[C@H]2CCn2c(=O)n(-c4ccccc4)c(=O)n23)[C@H](OC(C)=O)[C@@H](OC(C)=O)[C@@H]1OC(C)=O	/	.[10.1 µM]	.[10 µM]	.	.[10 µM]	/
O=C1OCc2cccc3cccc1c23	.	.	.	.	.	.
NC(=O)c1ccccc1NC(=O)c1ccc2ccccc2c1	.	/	.	.	.	.
COc1cc2c(cc1OC)C(COc1cc(C)cc(C)c1)N(C(=O)COc1ccccc1)CC2 (stereo not drawn)	?	.	/	/	/	.
CC(=O)Nc1cc(C(F)(F)F)ccc1Oc1cccc(Br)c1	.	.	12.6µM	.	?	.
CCOc1c(Cl)cc(C(=O)N(Cc2ccc(N(C)C)cc2)Cc2ccco2)cc1Cl	.	.	/	/	/	.
COc1ccc(N2CCN(C(c3cc4cc(C)ccc4[nH]c3=O)c3nnnn3Cc3ccccc3)CC2)cc1 (stereo not drawn)	.	.	.	.	.	.
Cc1ccc(S(=O)(=O)c2ncccc2N)cc1	.	/	.	.	.	.
CC12C=C(/C=C/CCc3ccco3)C(C)(C1)[C@H](CCc1ccco1)CC2=O (stereo partly drawn)	/	.	.	.	.	/
CCCc1cc(C(=O)Nc2sc(C)c(C)c2C(=O)OCC)no1	.	.	.	16µM	.	.
COc1ccc(-c2ccc(-c3nnc(-c4cc(OC)ccc4OC)o3)cc2)cc1	.	.	.	.	.	15.8µM
COC(=O)c1ccccc1Sc1ncnc2onc(C)c12	.	.	?	.	11µM	/
COc1ccc(C2=Nn3c(nnc3-c3ccc(OC)c(OC)c3)SC2)cc1OC	/	/	.	.	.	/
Cc1cc(C)nc(-n2nc(C)c3c2N(Cc2ccccc2F)C(=O)CC3c2ccc(Cl)cc2)n1 (stereo not drawn)	.	.	/	/	/	.
O=C(NNC(=O)C1CC1c1ccccc1)Nc1ccccc1 (stereo not drawn)	.	.	.	.	.	28µM
COc1ccc2c(c1)c(/C=N/Nc1nc3ccccc3[nH]1)c(C)n2C	.	.	16µM	11µM	3.5µM	/
COc1ccc(C2(O)CC3CCC(C2)N3c2nc(C)cc(C)c2C#N)cc1 (stereo not drawn)	.	.	.[0.365 µM]	.	.	28.2µM
COc1ccccc1NC(=O)Cn1nnc(-c2ccccc2NC(=O)c2cccs2)n1	.	.	.	50µM	.	.
Clc1cccc(N/N=C/c2ccncc2)c1	.	.	.	.	?	.
CC(=O)C1=C(O)C(=O)N(C)C1c1ccccc1[N+](=O)[O-] (stereo not drawn)	.	.	.	70.8µM	.	/
O=C(Nc1c2c(nn1-c1ccc(Cl)cc1)CS(=O)(=O)C2)c1ccc(Br)cc1	32µM	.	/	/	/	.
CC[n+]1ccnc2ccccc21	.	/	/	/	/	?
Cn1cc(C(=O)c2ccc(Cl)cc2Cl)cc1C(=O)O	.	.	.	.	.	.
Cc1cccc(N2CCN(C(=S)Nc3ccc4nc(N5CCN(C)CC5)cc(C)c4c3)CC2)c1C	.	?	4.5µM	.	4.5µM	.
CCc1ccc(S(=O)(=O)c2cn(CC)c3cc(N4CCCCC4)c(F)cc3c2=O)cc1	.	.	/	/	/	25µM
Nc1ccc2c(c1)C(=O)C(=O)c1ccccc1-2	.	.	2.8µM	.	1.8µM	.
